In PubChem BioAssay (EPA / NIEHS):
Results filed as inconclusive are left out. The source made the active and inactive calls. The calls were made as follows, unless noted: active = hit-call score of the fitted dose curve at least 0.9, where 1 is the maximum; inactive = score below 0.9.

Columns and labels:
[1] = CCTE_Mundy_HCI_Cortical_Synap_Neur_Matur_NeuriteSpotCountPerNeuriteLength: CCTE's Synaptogenesis and Neurite Maturation Assay in rat cortical cells for Neurite Spot Count per Neurite Length, Mundy Lab (AID 2284210)
Method in brief: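 Synaptophysin spots per unit neurite length, measured by automated imaging of MAP2/synaptophysin/Hoechst-stained neurons. Cultures from rat cortex received chemical at DIV 7 with media change through DIV 12; glial growth arrested by AraC at DIV 5; DMSO baseline.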

[2] = CCTE_Mundy_HCI_Cortical_Synap_Neur_Matur_BPCount: CCTE's Synaptogenesis and Neurite Maturation Assay in rat cortical cells for Branch Point Count, Mundy Lab (AID 2284211)
Method in brief: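 In this multiplexed morphology assay, cortical cells from rat receive chemicals at DIV 7 and are fixed at DIV 12, then immunostained and imaged; branch points are counted, with DMSO as baseline.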

[3] = CCTE_Mundy_HCI_Cortical_NOG_NeuriteCount: CCTE's Neurite Outgrowth Assay in rat cortical cells for Neurite Count, Mundy Lab (AID 2284212);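 also: cells fixed about two days after chemical exposure began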
Method in brief: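 Rat cortical primary cells; compound added 2 h post-plating, 1/10 dilution of working solution. Anti-betaIII-tubulin/AF488 ICC; ArrayScan neurite count vs DMSO.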

[4] = CCTE_Mundy_HCI_Cortical_NOG_NeuriteLength: CCTE's Neurite Outgrowth Assay in rat cortical cells for Neurite Length, Mundy Lab (AID 2284213)
Method in brief: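 First, rat primary cortical cells were plated and, 2 h later, given test chemical as a 1/10 dilution. Finally, βIII-tubulin immunostaining enabled automated imaging of neurite length.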

[5] = CCTE_Mundy_HCI_Cortical_Synap_Neur_Matur_NeuriteSpotCountPerNeuron: CCTE's Synaptogenesis and Neurite Maturation Assay in rat cortical cells for Neurite Spot Count per Neuron Count, Mundy Lab (AID 2284215)
Method in brief: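 High-content imaging counts synaptophysin puncta along MAP2-labelled neurites per neuron after chemical exposure of rat cortical cells from DIV 7 to termination at DIV 12 (AraC added DIV 5). Loss of signal relative to DMSO.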

[6] = CCTE_Mundy_HCI_Cortical_Synap_Neur_Matur_SynapseCount: CCTE's Synaptogenesis and Neurite Maturation Assay in rat cortical cells for Synapse Count, Mundy Lab (AID 2284218)
Method in brief: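 Endpoint: synapses/neuron by HCI (synaptophysin puncta on MAP2-labelled neurites, Hoechst nuclei). Rat primary cortical cells, AraC DIV 5, dosed DIV 7, fixed DIV 12; DMSO negative control.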

[7] = CCTE_Mundy_HCI_Cortical_Synap_Neur_Matur_NeuriteCount: CCTE's Synaptogenesis and Neurite Maturation Assay in rat cortical cells for Neurite Count, Mundy Lab (AID 2284222);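 also: exposure from day 7 to day 12 in vitro with readout at day 12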
Method in brief: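 Chemical exposure runs DIV 7–12 in rat cortical cultures, glia suppressed by AraC at DIV 5; measurement is at DIV 12. Imaging-derived neurite counts are fitted against DMSO baseline.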

[8] = CCTE_Mundy_HCI_Cortical_Synap_Neur_Matur_CellBodySpotCount: CCTE's Synaptogenesis and Neurite Maturation Assay in rat cortical cells for Cell Body Spot Count, Mundy Lab (AID 2284223)
Method in brief: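 High-content imaging counts synaptophysin puncta on neuronal cell bodies per neuron after MAP2/synaptophysin immunostaining. Rat primary cortical cells, glia arrested with AraC at DIV 5, were exposed DIV 7–12; signal decrease measured against DMSO.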

[9] = UKN2_HCS_IMR90_cell_viability: Viability Assessment in the University of Konstanz (UKN) Leist Lab Neural Crest Cell Migration Assay in human induced IMR90 Pluripotent Stem Cells (UKN2) (AID 2284233);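 also: cells exposed to compound for 24 h after a 24 h migration phase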
Method in brief: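 After calcein-AM/Hoechst staining, viability is quantified by high-content fluorescence imaging, relative to DMSO, in iPSC (IMR90)-derived neural crest cells. Exposure lasts 24 h, starting after a 24 h migration period on PLO/laminin/fibronectin coating.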

[10] = CCTE_Mundy_HCI_Cortical_NOG_BPCount: CCTE's Neurite Outgrowth Assay in rat cortical cells for Branch Point Count, Mundy Lab (AID 2284237)
Method in brief: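 Measured 50.33 h after dosing, this morphology endpoint uses rat primary cortical cultures labelled for betaIII-tubulin. Branch points are quantified by high-content imaging, with DMSO as negative control and baseline.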

[11] = CCTE_Mundy_HCI_hNP1_Casp3_7: CCTE's Caspase-Glo 3/7 Assay in human neuroprogenitor cells for Apoptosis, Mundy Lab (AID 2284240)
Method in brief: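 Apoptosis is scored by activated caspase-3/7 luminescence in WA09-derived neural progenitor cells, measured 26.5 h after chemical dosing. Values represent gain of signal relative to DMSO vehicle.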

[12] = IUF_NPC2c_oligodendrocyte_migration_120hr: Leibniz Research Institute for Environmental Medicine (IUF) 120-hour Neural Progenitor Cell Migration Assay for Oligodendrocyte Migration (NPC2c) (AID 2284297);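 also: O4-positive oligodendrocyte migration distance divided by radial glia migration distance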
Method in brief: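 Exposure runs 5 days from differentiation onset at 37C, seven concentrations plus solvent control, DMSO at most 0.1%, applied to primary hNPC spheres on laminin. After fixation, O4 immunostaining gives oligodendrocyte distance from the sphere core, relative to radial glia migration.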

[13] = IUF_NPC2a_radial_glia_migration_120hr: Leibniz Research Institute for Environmental Medicine (IUF) 120-hour Neural Progenitor Cell Migration Assay for Radial Glia Migration (NPC2a) (AID 2284298)
Method in brief: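 Migration distance in um, sphere core edge to migration-area edge, derived by nuclei-density algorithm from Hoechst images after 120 h compound exposure. Primary hNPC spheres differentiated on poly-D-lysine/laminin in N2 medium, 37C; medium half-replaced day 3.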

[14] = IUF_NPC2a_radial_glia_migration_72hr: Leibniz Research Institute for Environmental Medicine (IUF) 72-hour Neural Progenitor Cell Migration Assay for Radial Glia Migration (NPC2a) (AID 2284299)
Method in brief: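 Spheres of human primary neural progenitors migrate on poly-D-lysine/laminin under compound exposure at 37C, 5% CO2. The 72 h radial glia migration distance comes from brightfield images, measured manually.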

[15] = IUF_NPC2b_neuronal_migration_120hr: Leibniz Research Institute for Environmental Medicine (IUF) 120-hour Neural Progenitor Cell Migration Assay for Neuron Migration (NPC2b) (AID 2284300)
Method in brief: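 TUBB3-positive neurons are imaged after 120 h of differentiation, and their mean distance from the sphere edge is normalised to radial glia migration. Single 0.3 mm fetal hNPC spheres on poly-D-lysine/laminin received 7 compound concentrations, ≤0.1% DMSO, refreshed at day 3.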

[16] = IUF_NPC3_neuronal_differentiation_120hr: Leibniz Research Institute for Environmental Medicine (IUF) 120-hour Neuronal Differentiation Assay (NPC3) (AID 2284301)
Method in brief: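 Value is percent TUBB3-positive neurons among Hoechst-stained nuclei in the migration area, scored by trained CNN after 120 h differentiation. Primary hNPC spheres on poly-D-lysine/laminin, N2 medium, continuous dosing from day 0, half-refeed day 3; DMSO reference.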

[17] = IUF_NPC4_neurite_length_120hr: Leibniz Research Institute for Environmental Medicine (IUF) 120-hour Neuronal Morphology Assay for Neurite Length (NPC4) (AID 2284302)
Method in brief: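 Neurite length, the mean in um across TUBB3-stained neurons, is derived by skeletonization of high-content images after 120 h differentiation. Compound exposure, 7 concentrations plus solvent control, ran from plating of hNPC spheres on poly-D-lysine/laminin, with medium half-replaced on day 3.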

[18] = IUF_NPC5_oligodendrocyte_differentiation_120hr: Leibniz Research Institute for Environmental Medicine (IUF) 120-hour Oligodendrocyte Differentiation Assay (NPC5) (AID 2284304; active = hit-call score of the fitted dose curve at least 0.9, where 1 is the maximum;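 also: primary human fetal neural progenitor spheres plated to migrate and differentiate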)
Method in brief: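 Oligodendrocyte differentiation scored as O4-positive cells, found by CNN image analysis, as percent of Hoechst-stained nuclei in the migration area. Scoring followed 5 days of exposure of plated hNPC neurospheres differentiating in DMEM/F12 N2 medium at 37C, with compound refreshed at day 3.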

[19] = IUF_NPC4_neurite_area_120hr: Leibniz Research Institute for Environmental Medicine (IUF) 120-hour Neuronal Morphology Assay for Neurite Area (NPC4) (AID 2284305; active = hit-call score of the fitted dose curve at least 0.9, where 1 is the maximum)
Method in brief: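 Neurite area (pixels, nuclei excluded) of TUBB3-positive neurons from hNPC spheres differentiating 5 days under continuous exposure at 37 C, 5% CO2. High-content imaging; loss of signal versus DMSO control across 7 concentrations.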

[20] = IUF_NPC2-5_cytotoxicity_72hr: Cytotoxicity Assessment at 72 hours in the Leibniz Research Institute for Environmental Medicine (IUF) Neural Progenitor Cell Migration and Differentiation Assay for Cytotoxicity (NPC2-5) (AID 2284306; active = hit-call score of the fitted dose curve at least 0.9, where 1 is the maximum;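 also: LDH release into supernatant measured by resorufin fluorescence marking membrane damage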)
Method in brief: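 Membrane-integrity cytotoxicity at 72 h, read as LDH-driven resorufin fluorescence in supernatant. hNPC spheres from fetal cortex differentiate on coated plates in N2 medium, 37C, 5% CO2; seven serial compound concentrations plus solvent control (DMSO ≤0.1%).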

[21] = IUF_NPC2-5_cytotoxicity_120hr: Cytotoxicity Assessment at 120 hours in the Leibniz Research Institute for Environmental Medicine (IUF) Neural Progenitor Cell Migration and Differentiation Assay (NPC2-5) (AID 2284307; active = hit-call score of the fitted dose curve at least 0.9, where 1 is the maximum)
Method in brief: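 Membrane-integrity loss measured as LDH activity in medium supernatant via resazurin-to-resorufin fluorescence after 120 h exposure. hNPC spheres from GW 16-19 fetal cortex differentiated on poly-D-lysine/laminin, 37C, medium half-refreshed day 3; seven concentrations, DMSO max 0.1%.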

[22] = IUF_NPC2-5_cell_number_120hr: Cell Number Assessment at 120 hours in the Leibniz Research Institute for Environmental Medicine (IUF) Neural Progenitor Cell Migration and Differentiation Assay (NPC2-5) (AID 2284308);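 also: count of Hoechst-stained nuclei in migration zone around plated human neural progenitor spheres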
Method in brief: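 Counting of all Hoechst-stained nuclei in the migration area at 120 h, versus DMSO control. Primary hNPC spheres differentiated on poly-D-lysine/laminin in N2 medium at 37C, dosed from day 0 (7 concentrations, DMSO ≤0.1%), half-refed day 3.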

[23] = IUF_NPC2-5_viability_120hr: Viability Assessment at 120 hours in the Leibniz Research Institute for Environmental Medicine (IUF) Neural Progenitor Cell Migration and Differentiation Assay (NPC2-5) (AID 2284312)
Method in brief: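 Alamar blue resorufin fluorescence read after 5 days of differentiation, with compound present from day 0 and replenished at day 3. Primary hNPC spheres on laminin-coated plates, 37C; seven concentrations plus solvent control, fitted against DMSO.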

[24] = CCTE_Mundy_HCI_iCellGluta_NOG_NeuriteLength: CCTE's Neurite Outgrowth Assay in iCellGluta cells for Neurite Length, Mundy Lab (AID 2284318; active = hit-call score of the fitted dose curve at least 0.9, where 1 is the maximum)
Method in brief: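 Automated high-content imaging of betaIII-tubulin (Alexa Fluor-488) and Hoechst-stained cells gave neurite length, normalized to the DMSO baseline.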

[25] = IUF_NPC1_cytotoxicity_72hr: Cytotoxicity Assessment at 72 hours in the Leibniz Research Institute for Environmental Medicine (IUF) Neural Progenitor Cell Proliferation Assay (NPC1) (AID 2284332; active = hit-call score of the fitted dose curve at least 0.9, where 1 is the maximum;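 also: rising LDH signal means more cytotoxicity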)
Method in brief: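 Readout is fluorescence from LDH-dependent resazurin conversion, sampled from culture medium after compound contact lasting 72 h. Each well holds one 0.25-0.35 mm human progenitor sphere kept at 37C, 5% CO2 with EGF and FGF.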

[26] = CCTE_Mundy_HCI_iCellGluta_NOG_NeuronCount: CCTE's Neurite Outgrowth Assay in iCellGluta cells for Neuron Count, Mundy Lab (AID 2284340; active = hit-call score of the fitted dose curve at least 0.9, where 1 is the maximum;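 also: cells fixed about 48 h after compound addition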)
Method in brief: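 Neuron count read by automated high-content imaging of Hoechst 33342 and betaIII-tubulin/Alexa Fluor-488 labelling in human iPSC glutamatergic neurons. Activity fitted relative to DMSO.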

[27] = CCTE_Mundy_HCI_iCellGluta_NOG_NeuriteCount: CCTE's Neurite Outgrowth Assay in iCellGluta cells for Neurite Count, Mundy Lab (AID 2284342; active = hit-call score of the fitted dose curve at least 0.9, where 1 is the maximum;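 also: chemical exposure about 48 hours starting 2 hours after plating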)

Measured: AC50

[Cl-].[Cl-].[NH2-].[NH2-].[Pt+4]
active: [2] 0.029 µM | [16] 9.95 µM | [17] 33.2 µM | [20] 34.7 µM | [22] 28.4 µM | [24] 26 µM | [26] 85.7 µM | [27] 70 µM
inactive: all other assays above
